Results as given in the supplement of paper PMC6555819.

Columns and labels:
Experiment in all cases: PBM binding z-score (relative to random genomic background probes); higher = stronger binding; sequences stand for … in GC…GCGATTGACAGCGTAGAATGAAGG
[1] = system: RARb homodimer (NR concentration 270 nM)
How it was run: (§1)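 On custom Agilent 4×180K arrays, double-stranded probes with 34-nt variable regions carried direct-repeat seeds, single-nucleotide variants, half-site ablations or random human genomic background. Ligand-free nuclear receptor dimers were applied for 1 h, and binding was read with antibodies against each partner (one per run). Binding z-scores come from regression-normalized fluorescence, with the random background probes as reference.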

[2] = system: RARg:RXRa (NR concentration 270 nM, RXRa partner concentration 90 nM)
How it was run: as §1

[3] = system: RARg homodimer (NR concentration 270 nM)
How it was run: as §1

[4] = system: RXRa DBDmut IVT, anti-RXR (DBD mutation: RXRa K156A/R161A, NR concentration 90 nM)
How it was run: as §1

[5] = system: RXRa homodimer (NR concentration 180 nM)
How it was run: as §1

[6] = system: THRa:RXRa (NR concentration 90 nM, RXRa partner concentration 90 nM)
How it was run: as §1

[7] = system: THRa homodimer (NR concentration 90 nM)
How it was run: as §1

[8] = system: VDR:RXRa (NR concentration 270 nM, RXRa partner concentration 90 nM)
How it was run: as §1

[9] = system: VDR homodimer (NR concentration 270 nM)
How it was run: as §1

Row | Sequence | PBM binding z-score [1] | PBM binding z-score [2] | PBM binding z-score [3] | PBM binding z-score [4] | PBM binding z-score [5] | PBM binding z-score [6] | PBM binding z-score [7] | PBM binding z-score [8] | PBM binding z-score [9]
1 | CCTAGCAGGCCAGGGTCACTCGAGCATTTCGCTT | 2.57 | 3.06 | 2.18 | 0.188 | 3.57 | 2.83 | 0.909 | 2.54 | 1.33
2 | TCTTGTAGCTCAGCAGGTTAAGAAAGCTGGCCAA | -0.305 | -0.557 | -0.799 | -0.298 | -0.011 | -0.123 | -0.926 | -0.236 | -0.952
3 | TCTAGTTAGTCAAAGGTCACACACTCGAAATGCG | 4.84 | 6.12 | 5.68 | 2.03 | 7.09 | 3.97 | 1.9 | 4.97 | 2.57
4 | CCGACTGGGGCCAGGTTACCATAACGCACAGCCA | 0.918 | 0.349 | 0.638 | -0.672 | 0.426 | 0.785 | 0.378 | -0.248 | -0.444
5 | CCGACTGGGGTAAAGGTTACCATACTCAGTACGA | 1.83 | 2.51 | 1.44 | 0.246 | 3.27 | 2.05 | -0.0216 | 1.18 | 0.207
6 | GCGACTGGGGTAAAGCAGGTTACCATAAGGTTGG | 0.792 | 0.464 | 0.108 | -0.286 | 1.03 | 2.59 | 0.334 | 1.15 | -0.11
7 | CGCCAAAGTTCAAGGTAACGTAACAGAAAGCAGC | 4.05 | 5.2 | 5.94 | 4.68 | 4.57 | 2.96 | 1.28 | 3.76 | 3.03
8 | ATCGAAAGGGCGAAGGTGAGTATACCCACCCGAA | 1.17 | 1.63 | 1.2 | -0.634 | 1.59 | 0.3 | -0.75 | 0.347 | -0.263
9 | GCATATAGGTAATAGAAGGTGAAAGTCCGATTGT | 0.803 | 0.423 | 0.585 | 0.488 | 0.618 | 2.5 | -0.242 | 0.0859 | 0.274
10 | CAAACTAGGTCAAGAGGGCAAAGTCCGCTTCCCG | 4.13 | 5.73 | 5.4 | 1.86 | 4.07 | 3.04 | 1.03 | 3.46 | 1.78
11 | ATCGAAAGGTCGACGAGGTGACTATACACCGTTT | 3.13 | 4.44 | 4.48 | 1.17 | 5.08 | 3.95 | 1.27 | 5.95 | 1.11
12 | AATATTAGTTGAGACGAGGGCAACCGATAGGTTG | 1.28 | 0.902 | 0.922 | 0.47 | 0.883 | 2.64 | 0.504 | 1.01 | 1.73
13 | CGAACTAGGTCAGTGACAGGACAGTGAATAGTAA | 2.76 | 3.47 | 3.9 | 0.653 | 1.34 | 1.98 | 0.499 | 0.664 | 0.295
14 | CCGAGTTGGTCAGGAGGTCACACACCGGATATGA | 4.31 | 5.33 | 4.41 | 1.8 | 4.96 | 3.47 | 2.02 | 4.19 | 3.09
15 | ACTACTAGTTGAGACGAGGGCAACCGATAGGTTG | 1.18 | 0.816 | 0.767 | 0.00344 | 0.506 | 2.46 | 0.219 | 0.46 | 0.599
16 | CCTAGTTGGTCGAGGTCACACACGCTATAGGTAC | 3.98 | 4.6 | 4.42 | 2.64 | 5.16 | 4.16 | 4.15 | 4.8 | 4.51
17 | ATCGAAAGGTCGCGAGGTGAGTATACAGAAAGGC | 3.4 | 5.11 | 4.94 | 0.903 | 5.7 | 3.45 | 0.86 | 3.53 | 0.971
18 | CGAACTAGGTCATTGAAAGGACAGTGAATAGTAA | 3.34 | 6.37 | 4.98 | 2.17 | 2.84 | 3.16 | 0.878 | 2.36 | 0.863
19 | GCGACTGGGGCATCAGCAGGTTCCCATAACTTAA | 0.194 | -0.00118 | -0.0802 | -0.281 | -0.0306 | -0.0535 | -0.272 | -0.515 | -0.434
20 | TGAATGAGGTTATAAGATGAGGGAACGTTGCAAA | 0.278 | 1.31 | 1.12 | 0.817 | 1.76 | 1.77 | 0.282 | 0.832 | 0.388
21 | ATGTCTAGGTAAAAGTTCAGTGAATCCCGAGGAT | 2.32 | 1.91 | 1.91 | 0.508 | 1.57 | 1.11 | 0.0268 | 1.3 | 0.949
22 | CCTTTCGGGTCACTCCAGGTTATAGCATCGGAGT | 3.43 | 4.46 | 4.55 | 2.36 | 4.03 | 5.16 | 3.18 | 4.19 | 1.87
23 | TTACCAAGGTGAATGTCGTTGATCCCTCTGTAGA | 0.851 | 0.459 | 0.367 | 0.1 | 0.711 | 1.82 | 0.923 | 0.328 | -0.448
24 | CCTTACGGGTCGAGGTTATAGCACGGGTGGTACG | 1.42 | 1.78 | 1.16 | -0.662 | 2.5 | 1.84 | 0.377 | 1.25 | 0.977
